NPR2 activator = GC-B (human) receptor activation. HEK293-GC-B cells, CNP EC30, cGMP TR-FRET; 0% at EC30 CNP, 100% saturating CNP. activation, % at 10 µM. hit rate 0.11% among 370,000. AID 1920062;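 active = activation at 10 µM reaching about 35% in either raw or pattern-adjusted values, limit read from the data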
MsrA act = bovine methionine sulfoxide reductase A activation; purified bovine MsrA, absorbance read-out; activation, % at 10.6 µM; hit rate 0.3% among 360,000; AID 602163; in the data active = activation above about 7.5%
MsrA inhibitor = inhibitors of bovine MsrA | purified bovine MsrA, absorbance read-out | inhibition, % at 15.5 µM | hit rate 0.75% among 360,000 | AID 651718
NPR1 activator = GC-A (human) enzyme activation; HEK293 GC-A cells, cGMP TR-FRET, EC30 ANP; 0% at EC30 ANP, 100% saturating ANP; activation, % at 10 µM; hit rate 0.14% among 370,000; AID 1671463; in the data active = activation above about 40%
MsrA inh confirm = bovine MsrA inhibition, confirmed. shares compounds with MsrA inhibitor. hit rate 41% among 2,300. purified bovine MsrA, absorbance read-out. inhibition, % at 15.5 µM;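 note: coupled to thioredoxin reductase with NADPH and selenocystamine and DMSO as substrate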
A number is an active result; - = inactive; . = not tested or not shown. Rows were chosen to be rich in hits. Some 1.2% of all compounds tested hit in one or more screens of this group. Cut-off read from the data, not from the text of the source, unless noted: active = inhibition above about 4.5%; inactive = the rest.

SMILES | NPR2 activator | MsrA act | MsrA inhibitor | NPR1 activator | MsrA inh confirm
CCN(Cc1ccccc1)c1ccc(/C=N/NS(=O)(=O)c2ccc(C)c([N+](=O)[O-])c2)cc1 | - | - | 4.8 | - | -
COc1cccc2cc3c(=O)oc4ccccc4c3nc12 | - | - | 18.5 | - | 13.4
CCCCOc1ccc(/C(O)=C2/C(=O)C(=O)N(CCN(C)C)C2c2ccc(O)c(OC)c2)cc1 (configuration not stated) | - | - | 8.1 | - | -
C(=N\N=C\c1cccs1)/c1cccs1 | - | - | 5.1 | - | 4.7
C=CCOC(=O)N[C@@H](c1coc2ccccc2c1=O)[C@@H](C)/C=C/CC(=O)OC | - | . | . | - | .
COc1ccc(C(=O)CSc2nnc(-c3cccnc3)n2-c2ccc(C)cc2)cc1 | - | . | . | - | .
CC(C)CCNC(=O)C1CCCN(C(=O)c2ccc3c(c2)NC(=O)CS3)C1 (configuration not stated) | - | . | . | - | .
C=CCNc1ccc2c(c1)OC[C@H](Cc1ccccc1)NS2(=O)=O | - | . | - | - | .
Cc1ccc(OCC(=O)N/N=C/C=C/c2ccco2)cc1 | - | - | 4.7 | - | -
Cc1noc(C)c1C(=O)Nc1nnc(-c2ccccc2)s1 | - | - | - | - | .
CCOc1cc(/C=N/NC(=O)c2cccs2)ccc1OC(=O)N1CCOCC1 | - | - | 4.8 | - | -
CCN(CC)c1ccc(/C=N/NC(=O)CCC(=O)NCc2ccccc2)c(O)c1 | - | - | 4.7 | - | 4.8
NS(=O)(=O)c1ccc(NC(=O)/C=C/c2cccs2)cc1 | - | - | 8.2 | - | 5.1
COc1cc(/C=C/c2cc(C(F)(F)F)[nH]c(=O)n2)cc(OC)c1OC | - | - | 5.6 | - | -
O=c1oc2ccccc2c(NC(c2ccccc2)c2ccccc2)c1[N+](=O)[O-] | - | - | 62.1 | - | 55.5
CC(=O)C1C(=O)c2c(cccc2[N+](=O)[O-])C1=Nc1ccccc1C (configuration not stated) | - | . | - | - | .
CCOC(=O)C1CSCCS(=O)(=O)N1Cc1cccc(F)c1 (configuration not stated) | - | . | - | - | .
O=[N+]([O-])c1cc(S(=O)(=O)Nc2ccccc2)ccc1Nc1ccccc1 | - | - | 5.7 | - | -
CC(C)(C)c1ccc(/C=C2\CCn3c2nc2cc(C(=O)O)ccc2c3=O)cc1 | . | - | . | . | .
O=C(COc1ccccc1[N+](=O)[O-])N/N=C/C=C/c1ccco1 | - | - | - | - | .
COc1ccc(-c2csc3nc(C)n(-n4cccc4)c(=O)c23)cc1 | - | - | 8.6 | - | -
CC(=O)NCc1ccc(S(=O)(=O)N/N=C/c2ccc(Br)cc2)cc1 | - | - | - | - | .
CC(=O)Nc1ccc(NC(=O)CCC(=O)OCC(=O)c2cccc([N+](=O)[O-])c2)cc1 | - | - | - | - | .
Cc1ccc(-n2c(SCC(=O)Nc3ccc(S(=O)(=O)Nc4nccs4)cc3)nnc2-c2cccs2)cc1 | - | . | . | - | .
CCC(=O)OCCCN1CCC2(CCCCC2)C1=O | - | . | . | - | .
SMILES | NPR2 activator | MsrA act | MsrA inhibitor | NPR1 activator | MsrA inh confirm
N#Cc1ccc(C(=O)Oc2coc(CSc3ncccn3)cc2=O)cc1 | - | . | . | - | .
COC(=O)c1[nH]c2cc(OC)c(OC)cc2c1NC(=O)Oc1ccccc1 | - | - | 5.0 | - | -
COC(=O)c1c(C)c2c(C)cc3ccccn3c-2c1C(=O)OC | - | - | 4.7 | - | -
COC(=O)[C@]12C[C@H](CC(=O)N3CCCCC3)C(=O)N(Cc3ccc(Cl)cc3Cl)C1=C[C@H](C(C)C)O[C@@H]2C1CC1 | - | . | . | - | .
COc1cccc(N2CCN(C(=O)c3ccc(=O)oc3)CC2C)c1 (configuration not stated) | - | - | 4.9 | - | -
COCc1cc(N2CCN(C(=O)OC(C)(C)C)C[C@H]2C)ccc1Br | - | . | - | - | .
C/C(=N\Nc1ccc(S(N)(=O)=O)cc1[N+](=O)[O-])c1ccc2c(c1)OCO2 | - | - | 20.6 | - | 15.3
Cc1ccc(/C=N/Nc2nncc(-c3ccccc3)n2)o1 | - | - | 5.8 | - | 5.4
CCN1C(=O)/C(=C\N(C)C)NC1=S | - | - | 5.0 | - | -
CC(C)C1S/C(=N/N=C/c2cccs2)NC1=O (configuration not stated) | - | - | 6.8 | - | -
O=C(O)CSc1cc(NS(=O)(=O)c2ccc(Br)cc2)c2ccccc2c1O | - | 9.3 | 4.9 | - | -
O=C(O)CCCC(=O)Nc1ccc(N=Nc2ccccc2)cc1 | - | - | 6.6 | - | -
CN(C)c1oc(-c2cccs2)nc1C#N | - | - | 4.9 | - | -
COC(=O)C(C(C)=O)C1=C/C(=N\S(=O)(=O)c2ccc(C)cc2)c2ccccc2C1=O (configuration not stated) | . | - | . | . | .
O=C(O)CC1S/C(=N/N=C/c2ccc(-c3ccc(Cl)cc3[N+](=O)[O-])o2)NC1=O (configuration not stated) | - | - | 4.9 | - | 5.8
S=c1[nH]nc(C2CCCCC2)n1/N=C/c1ccccc1Br | - | - | 13.2 | - | 11.7
O=C(N/N=C/c1ccc(N2CCOCC2)cc1)c1ccc(NS(=O)(=O)c2cccs2)cc1 | - | - | 6.8 | - | 6.4
CC(C)(C)NC(=O)[C@@H](c1cccnc1)N(C(=O)c1ccco1)c1ccc(C(C)(C)C)cc1 | - | . | . | - | .
C(=C\c1ccco1)/c1nc2ccccc2[nH]1 | - | - | 5.6 | - | 4.9
Cc1ccc(/C=N/n2c(C3CCCCC3)n[nH]c2=S)cc1 | - | - | 7.8 | - | -
COc1ccc(C)cc1S(=O)(=O)Nc1cccc(C)c1 | - | - | - | - | .
COc1ccc(N2C(=O)/C(=C/N(C)C)NC2=S)cc1 | - | - | 7.3 | - | 5.8
Cc1oc2c(c1C(=O)N1CCC(C)CC1)C(=O)c1ccccc1C2=O | - | . | 13.0 | - | 6.0
c1ccc(C2=NC(c3ccccc3)N=C(c3ccccc3)N2)cc1 | - | - | - | - | .
Nc1cc2ccccc2cc1NS(=O)(=O)N1CCCCC1 | - | . | - | - | .
SMILES | NPR2 activator | MsrA act | MsrA inhibitor | NPR1 activator | MsrA inh confirm
O=C(N/N=C/c1ccc[nH]1)c1cccc(Br)c1 | - | - | 4.7 | - | -
CCOC(=O)N/N=C/c1ccc(N2CCOCC2)s1 | - | - | 5.3 | - | 5.7
O=C(/C=C/c1ccc(-c2ccccc2)cc1)NC1=NCCS1 | - | . | . | - | .
CCCCNC(=O)C[C@H]1C[C@@]2(C(=O)OC)C(=C[C@H](COCc3ccccc3)O[C@@H]2C)N(Cc2ccccc2)C1=O | - | . | . | - | .
O=C(Nc1ccc(N2CCOCC2)cc1)c1ccncc1 | - | - | - | - | .
Cn1ccc(C(=O)N/N=C/c2c[nH]c3ccccc23)n1 | - | - | 5.7 | - | -
CCN(CC)c1ccc(C=NCCc2ccc(S(N)(=O)=O)cc2)cc1 | - | - | 4.7 | - | -
